Results on eight compounds are retold here after PubChem BioAssay (NCI).

About 83,000 compounds went through this panel and 20% of them were active in at least one assay; those are over-represented in the sample as a whole.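 Method: cells in 96-well plates; compound added at one concentration; 48 h incubation; percent growth measured; values under 10 scored active.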 A number with no mark means an inactive call. Activity calls are given as the source filed them.

Test systems include HCT-15 colon; HT29 colon; SNB-75 CNS; SNB-19 CNS; U251 CNS; PC-3 prostate; SK-MEL-5 melanoma; UACC-62 melanoma; LOX IMVI melanoma; SK-MEL-28 melanoma; SK-MEL-2 melanoma; EKVX NSCLC; SN12C renal; UO-31 renal; TK-10 renal; ACHN renal; CAKI-1 renal; A498 renal; CCRF-CEM leukemia; MOLT-4 leukemia.
Test in all cases: NCI-60 one-dose screen, 48 h (100 = growth as untreated, 0 = no growth, -100 = all killed)
Settings in all cases: 10 µM unless noted

Turning to `CN1C(=O)/C(=C/c2ccc(C(=O)Nc3ncc(Cc4ccc(F)cc4)s3)cc2)SC1=S`, the growth in the test with HCT-15 colon is 22.4%; in the test on HT29 colon, 29.5%; in the test on SNB-75 CNS, 40.3%; in the test with SNB-19 CNS, 60.5%; with U251 CNS, 65.2%; in the test on PC-3 prostate it was 52.4%. Moreover, the growth with SK-MEL-5 melanoma is 17.6%; in the test on UACC-62 melanoma, 9.34% (active); in the test on LOX IMVI melanoma, 15.4%; in the test with SK-MEL-28 melanoma it was 58%; in the test on SK-MEL-2 melanoma, 71.2%; with EKVX NSCLC, 48.4%. Besides, the growth was 61.8% in the test on SN12C renal; 46.5% with UO-31 renal; 53.5% in the test on TK-10 renal; 28% in the test on ACHN renal; 16.3% in the test with CAKI-1 renal; 35% with A498 renal. In addition, the growth in the test with CCRF-CEM leukemia is 47.8%; with MOLT-4 leukemia, 39.6%.
`CCOC(=O)Nc1nc2ccc(SCC(C)C)cc2s1`: the growth in the test with HCT-15 colon was 25.5%; in the test with HT29 colon, 9.7% (active); with SNB-75 CNS it was 74.3%; in the test on SNB-19 CNS, 49.9%; in the test on U251 CNS, 34.3%; in the test on PC-3 prostate, 36.9%. Further, the growth in the test on SK-MEL-5 melanoma is 34.1%; with UACC-62 melanoma it was 17.3%; with LOX IMVI melanoma, 36.3%; in the test with SK-MEL-28 melanoma it was 62.3%; in the test with SK-MEL-2 melanoma it was 33.1%; in the test on EKVX NSCLC, 48.7%. For the same compound, the growth in the test with SN12C renal was 44.4%; in the test with UO-31 renal it was 37.6%; with TK-10 renal, 33%; in the test with ACHN renal, 45.6%; with CAKI-1 renal, 96.6%; with A498 renal it was 21.5%. Further, the growth in the test on CCRF-CEM leukemia was 21.5%; in the test on MOLT-4 leukemia it was 31.8%.
With `Cc1ccc2nc(Cl)c(Cn3nnnc3SCc3ccccc3)cc2c1`, the growth was 90.7% in the test on HCT-15 colon; 101% in the test with HT29 colon; 93.4% with SNB-75 CNS; 98.8% in the test on SNB-19 CNS; 95.8% in the test on U251 CNS; 90.4% in the test on PC-3 prostate. Further, the growth in the test on SK-MEL-5 melanoma was 93%; in the test on UACC-62 melanoma, 83.7%; in the test on LOX IMVI melanoma it was 86.7%; in the test with SK-MEL-28 melanoma, 107%; in the test with SK-MEL-2 melanoma it was 96.6%; in the test on EKVX NSCLC, 80.7%. The growth in the test with SN12C renal was 92.8%; in the test on UO-31 renal it was 69.6%; with TK-10 renal it was 97.9%; with ACHN renal, 91.8%; in the test with CAKI-1 renal, 72.1%; with A498 renal it was 74.5%. Also, the growth in the test on CCRF-CEM leukemia was 93.9%; in the test with MOLT-4 leukemia, 97.8%.
In the case of `COc1ccc(-c2ccc(=O)oc2C#Cc2cc(OC)c(OC)c(OC)c2)cc1O`, the growth with HCT-15 colon was 22.5%; in the test with HT29 colon, -9.43% (active); in the test on SNB-75 CNS, -13.4% (active); with SNB-19 CNS, 10.7%; with U251 CNS, 13.6%; with PC-3 prostate, 23.3%. Further, the growth in the test with SK-MEL-5 melanoma was -13.6% (active); in the test on UACC-62 melanoma it was 14.8%; in the test with LOX IMVI melanoma, 23.5%; in the test on SK-MEL-28 melanoma, 38.9%; in the test on SK-MEL-2 melanoma, 29.6%; in the test on EKVX NSCLC, 30.3%. Also, the growth with SN12C renal is 21.2%; with UO-31 renal, 40.5%; in the test with TK-10 renal, 52.5%; with ACHN renal, 52%; with CAKI-1 renal, -15.6% (active); in the test on A498 renal, -0.779% (active). The values for the growth in the test on CCRF-CEM leukemia and in the test with MOLT-4 leukemia were 5.26% (active) and 18.4%, respectively.
As for `O=C(Nc1cccc(NC(=O)C2CCCCC2)c1)c1ccccn1`, the growth in the test on HCT-15 colon was 100%; in the test on HT29 colon, 90.4%; with SNB-75 CNS, 87%; in the test on SNB-19 CNS, 111%; with U251 CNS it was 109%; with PC-3 prostate, 104%. For the same compound, the growth with SK-MEL-5 melanoma is 99.7%; in the test on UACC-62 melanoma, 96.8%; in the test on LOX IMVI melanoma, 90.6%; in the test with SK-MEL-28 melanoma, 103%; in the test with SK-MEL-2 melanoma, 100%; in the test with EKVX NSCLC it was 92%. Also, the growth is 102% in the test on SN12C renal; 88.7% in the test on UO-31 renal; 112% in the test with TK-10 renal; 103% in the test with ACHN renal; 94.9% in the test with CAKI-1 renal; 96.1% in the test on A498 renal. Moreover, the results for the growth in the test with CCRF-CEM leukemia and in the test on MOLT-4 leukemia were 106% and 91.3%, respectively.
On to `CC(/C=C1\SC(=S)N(CC(=O)NC(Cc2c[nH]c3ccccc23)C(=O)O)C1=O)=C\c1ccccc1` (stereo not given), for which the growth in the test with HCT-15 colon was 103%; in the test on HT29 colon it was 110%; in the test with SNB-75 CNS, 87.2%; in the test on SNB-19 CNS, 98.8%; with U251 CNS it was 105%; with PC-3 prostate it was 97.6%. Further, the growth was 96.4% with SK-MEL-5 melanoma; 88.3% in the test with UACC-62 melanoma; 92.9% with LOX IMVI melanoma; 105% in the test with SK-MEL-28 melanoma; 110% with SK-MEL-2 melanoma; 98.5% in the test on EKVX NSCLC. Moreover, the growth with SN12C renal was 95%; with UO-31 renal, 63.9%; in the test on TK-10 renal, 122%; in the test on ACHN renal it was 96.5%; with CAKI-1 renal, 87%; in the test with A498 renal, 107%. Besides, the growth in the test with CCRF-CEM leukemia and in the test on MOLT-4 leukemia was 104% in each case.
Consider `COc1ccc(C2=NN(C(C)=O)C(c3ccc(Oc4ccnc5cc(Cl)ccc45)c(OC)c3)C2)cc1` (stereo not given), for which the growth in the test with HCT-15 colon is 90.6%; in the test with HT29 colon, 15.1%; in the test with SNB-75 CNS it was 16.1%; with SNB-19 CNS it was 73.1%; in the test on U251 CNS, 45.7%; in the test on PC-3 prostate, 56%. The growth is 65.8% in the test with SK-MEL-5 melanoma; 54.7% in the test on UACC-62 melanoma; 53.2% in the test with LOX IMVI melanoma; 35.8% in the test with SK-MEL-28 melanoma; 42.4% in the test with SK-MEL-2 melanoma; 62% with EKVX NSCLC. The growth in the test on SN12C renal was 68.7%; in the test on UO-31 renal it was 70%; with TK-10 renal, 36.6%; in the test on ACHN renal it was 22.9%; with CAKI-1 renal it was 47.9%; in the test with A498 renal, 66.3%. Moreover, the growth was 85.7% in the test on CCRF-CEM leukemia and 78.9% in the test with MOLT-4 leukemia.
Regarding `COc1cc(C(=O)C(=O)c2cc(OC)c(O)c(OC)c2)cc(OC)c1O`, the growth with HCT-15 colon is 103%; in the test on HT29 colon, 103%; with SNB-75 CNS, 91.6%; in the test with SNB-19 CNS, 99.8%; with U251 CNS, 98.4%; in the test with PC-3 prostate, 112%. Further, the growth with SK-MEL-5 melanoma was 104%; in the test with UACC-62 melanoma it was 89.8%; in the test on LOX IMVI melanoma, 97%; in the test on SK-MEL-28 melanoma it was 107%; in the test with SK-MEL-2 melanoma, 115%; with EKVX NSCLC it was 104%. The growth in the test on SN12C renal is 91.3%; in the test on UO-31 renal, 98.6%; in the test on TK-10 renal, 95.8%; with ACHN renal, 98%; with CAKI-1 renal, 105%; in the test on A498 renal, 92.5%. Besides, the growth with CCRF-CEM leukemia is 88.3%; in the test on MOLT-4 leukemia it was 108%.
